Drawing on PubChem BioAssay (NCATS), this text covers outcome, Potency and max response for 39 compounds.

Molecules are shown by their SMILES. Inconclusive results are not listed. Values without a mark were called inactive. Active and inactive are the calls of the source. Calls follow the shape of the dose curve; as a rule, active = well fitted inhibition curve with a large enough effect; inconclusive = small, poorly fitted or top-dose-only effect; inactive = flat fitted curve, though single readings scatter.
% is scaled to controls: 0 for no effect and ±100 for the full control effect; potency is read from the fitted curve at half-maximal effect.

The test system of this test is HEK293. Description: Cytotoxic Profiling of Annotated Libraries Using Quantitative High-Throughput Screening (AID 1296008). Also: nearly all actives have a fitted effect of over 60% in size. The note with it: Five cell lines viability, CellTiter-Glo ATP luminescence, 48-72 h; max response: stronger effect = lower value. The method, boiled down:
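Cells exposed to compounds for 48 or 72 hr at 37 degrees Celsius. Viability read as ATP-coupled luminescence with CellTiter-Glo after 10 min at room temperature.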
For the compound `COC(=O)CC(O)CC(O)/C=C/c1c(C)ccc2c1C(O)CC(C)C2` (centres undefined), the compound was called inactive.

Consider `NC1(C(=O)NC(CCO)c2ccc(Cl)cc2)CCN(c2ncnc3[nH]ccc23)CC1` (centres undefined), for which the Potency is 1.03 µM (active). The same measure, in the same setting: with `CC(=O)SCC(=O)c1ccc(NS(=O)(=O)c2ccc(OCCCN(C)C)cc2)nc1` the figure was 7.31 µM (active). As to `CCOCc1cc(OC)c(-c2ccc(C[C@H](NC(=O)c3c(F)cccc3F)C(=O)O)cc2)c(OC)c1`, the max response is -1.31%. On the same count and under the same terms, in the case of `CC1OC(OC2C(C)OC(OC3C(O)C(CO)OC(O[C@H]4CC[C@@]5(C)C(CC[C@]6(C)C5CC=C5C7[C@@H](C)[C@H](C)CC[C@]7(C(=O)O)CC[C@]56C(=O)O)C4(C)C)C3O)C(O)C2O)C(O)C(O)C1O` (some centres undefined) it was -6.08%. Consider `C[C@@H]1O[C@@H](O[C@@H]2[C@@H](O)[C@@H](O[C@]3(CO)O[C@H](CO)[C@@H](O)[C@@H]3OC(=O)/C=C/c3ccc(O)cc3)O[C@H](CO)[C@H]2OC(=O)/C=C/c2ccc(O)cc2)[C@H](O)[C@H](O)[C@H]1O[C@@H]1O[C@@H](C)[C@H](O[C@@H]2OC[C@](O)(CO)[C@H]2O)[C@@H](O)[C@H]1O`, for which the result was inactive. For the compound `CC(C)(C)c1ccc(S(=O)(=O)NCc2ccc(C(=O)Nc3cccnc3)cc2)cc1`, the Potency is 0.326 µM (active). On the same count and under the same terms, in the case of `C[C@@H]1COCCN1c1cc(C2(S(C)(=O)=O)CC2)nc(-c2cccc3[nH]ccc23)n1` it was 1.46 µM (active). Turning to `O=C(C(c1ccccc1)c1ccccc1)N1CCN(CC(O)COc2cccc3ncccc23)CC1` (centres undefined), the Potency was 6.51 µM (active). `CC1=CC(=O)CC(C)(C)[C@H]1/C=C/C(CO)O[C@@H]1O[C@H](CO)[C@@H](O)[C@H](O)[C@H]1O` (some centres undefined): the max response was -4.12%. Consider `O=C1CCC(c2ccccc2)(C2CCN(Cc3ccc(I)cc3)CC2)C(=O)N1` (centres undefined), for which the Potency is 18.4 µM (active).

With `CNC(=O)c1ccccc1Nc1nc(Nc2ccc3c(c2OC)CCC[C@@H](N2CCN(CCO)CC2)C3)ncc1Cl`, the Potency was 5.8 µM (active).

Regarding `O=C(CO)[C@@H](O)[C@H](O[C@@H]1O[C@H](CO)[C@H](O)[C@H](O)[C@H]1O)[C@H](O)CO`, the compound was classed as inactive. As for `CC(Cc1cc2c(c(C(N)=O)c1)N(CCCO)CC2)NCCOc1ccccc1OCC(F)(F)F` (centres undefined), the Potency is 23.1 µM (active). As for `C/C(=C\CCC(C)CCO)C(=O)OC1(C)CCC2C(C(=O)O)=COC(OC3OC(CO)C(O)C(O)C3O)C21` (centres undefined), the result was inactive. For the compound `CN(C)CCCCC(=O)Nc1ccc(NC(=S)NC(=O)c2ccc(C(C)(C)C)cc2)cc1`, the Potency was 6.51 µM (active). For `COc1c2c(c(CO)c3c1C(=O)OC3)OC1(C)CCC3(O)C(C)(C)OC(=O)CCC3(C)C1C2` (centres undefined), the compound was classed as inactive. `CC(C)c1cc(C(=O)N2CC[C@H](NC(=O)C3CC3)C2)n[nH]1`: the max response was -6.43%. Take `C[C@@]1(O)[C@H](O)[C@@H](CO)O[C@H]1n1ccc(N)nc1=O`: the call was inactive.

As for `CC(C)=C/C=C\[C@H](C)[C@H]1CC[C@]2(C)C[C@@H]3C(C)=CC(=O)C3/C(CO)=C\C[C@@H]12` (some centres undefined), the max response was -20.2%. Still for that read-out and setting: in the case of `CC1=CC(=O)[C@]2(O[C@@H]3O[C@@H](C)[C@H](O)[C@@H](O)[C@H]3OC(=O)/C=C/c3ccccc3)C=CO[C@@H](O[C@@H]3O[C@H](CO)[C@@H](O)[C@H](O)[C@H]3O)[C@H]12` it was -1.41%. For `Cc1cc(Nc2ccc(NC(=O)c3ccc(Nc4ccnc5ccccc45)cc3)cc2)nc(N)n1`, the Potency is 3.26 µM (active).

On to `C[C@@H]1C[C@H]2O[C@@H]2/C=C\C=C\C(=O)Cc2c(Cl)c(O)cc(O)c2C(=O)O1`, for which the Potency is 0.0873 µM (active). Consider `C=C1C(=O)O[C@@H]2C/C(C)=C\C(=O)/C=C(\C)[C@@H](OC(=O)/C(C)=C\C)[C@H](O)[C@@H]12`, for which the Potency is 1.61 µM (active).

For `O=C(/C=C/c1cccc(S(=O)(=O)Nc2ccccc2)c1)NO`, the Potency was 3.99 µM (active).

Turning to `COc1ccc(-c2cnc(-c3cccc4c3-c3ccccc3C4=O)o2)cc1`, the Potency was 0.112 µM (active).

Take `COC(=O)C12C(=O)C(C)=C(O)C1(C)C(C)=CC1C3(CO)CCC(O)C(C)(C)C3CCC12C` (centres undefined): the max response was 1.96%. Same read-out and setting: with `COc1ccc(C2=N[C@@H](c3ccc(Cl)cc3)[C@@H](c3ccc(Cl)cc3)N2C(=O)N2CCNC(=O)C2)c(OC(C)C)c1` the figure was -29%. With `C[C@H](CCC(=O)O)[C@H]1CC[C@H]2[C@@H]3C[C@H](O)[C@@H]4C[C@H](O)CC[C@]4(C)[C@H]3CC[C@]12C`, the max response was 0.0594%. For the compound `COc1cc(C(=O)NC2CCN(C)CC2)c(F)cc1Nc1ncc2c(n1)N(C1CCCC1)CC(F)(F)C(=O)N2C`, the Potency was 0.0184 µM (active). Still for that read-out and setting: in the case of `N#Cc1ccc(-c2cnc3[nH]cc(NC(=O)c4cccnc4)c3c2)cc1` it was 8.2 µM (active). On to `CNC12CC3C[C@@](C)(C1)C[C@](C)(C3)C2`, for which the max response was -16.8%.

`O=C(O)Cc1cn(C2OCC(O)C(O)C2O[C@@H]2O[C@H](CO)[C@@H](O)[C@H](O)[C@H]2O)c2ccccc12` (some centres undefined): the max response was 0.817%. The same measure, in the same setting: in the case of `CC(O)/C=C/C1C(C)C(O[C@@H]2O[C@H](CO)[C@@H](O)[C@H](O)[C@H]2O)C(O)CC1(C)C` (some centres undefined) it was -16.1%.

Take `O=C(Nc1ccc(S(=O)(=O)C(F)(F)F)cc1)C1=CCN(c2ncccc2C(F)(F)F)CC1`: the Potency is 8.2 µM (active). Turning to `O=C(COc1cccc2c(=O)[nH]ccc12)c1ccccc1`, the max response is -5.18%. For `Cc1ccc(C(=O)N(CCCN)C(c2nc3cc(Cl)ccc3c(=O)n2Cc2ccccc2)C(C)C)cc1` (centres undefined), the Potency was 0.0092 µM (active). On to `COc1cc2occc2c(O[C@@H]2O[C@H](CO)[C@@H](O)[C@H](O)[C@H]2O)c1CCC(=O)O`, for which the compound was called inactive.

For `CCCNc1ccc2ncc(-c3ccc4[nH]ncc4c3)n2n1`, the Potency is 1.64 µM (active).
